Results with a measured potency or affinity are listed apart. Active and inactive are the calls of the source. How the calls were made is not given here.
Test: host cell cytotoxicity of antiviral hits, dose response, cytotoxicity control for West Nile virus antiviral project, secondary assay (AID 1650)
Settings: Mammalian host cell viability, cytotoxicity counter-screen; series mostly up to 10 µM

SMILES | outcome
CCN1C/C(=C/c2ccc(N3CCOCC3)cc2)C(=O)/C(=C/c2ccc(N3CCOCC3)cc2)C1 | inactive
Cc1cc(C)cc(SCc2noc(C(=O)NCCN(C)C)c2C(=O)NCCN(C)C)c1 | inactive
COc1ccc(C2Nc3ccc4ccccc4c3-c3c2c(=O)oc2ccccc32)cc1 (stereo not given) | inactive
CCCCN(CC)CCNC(=S)Nc1ccc2nc(N3CCN(C)CC3)cc(C)c2c1 | inactive
COc1cc2c(OC(C)=O)c3c(c(-c4ccc5c(c4)OCO5)c2cc1OC)C(=O)OC3 | inactive
CCOC(=O)c1c(CN2CCN(C)CC2)n(C)c2cc(Br)c(OC)cc12 | inactive
COc1ccc(C2c3[nH]c4ccccc4c3CCN2C(=O)c2ccccc2C(C)=O)c(F)c1 (stereo not given) | inactive
CCN(CC)CCNC(=O)C1CCN(S(=O)(=O)c2c(C)noc2/C=C/c2ccccc2F)CC1 | inactive
COC(=O)c1ccc(C(=O)Nc2cc(Cl)ccc2Cl)cc1NC(=O)c1ccccc1C | inactive
N=C1C(c2nc(-c3ccc(Cl)cc3)cs2)=C(O)CN1CCCN1CCOCC1 | inactive
CN(C)CCNc1ncnc2c1sc1nc(N3CCCC3)c3c(c12)CC(C)(C)OC3 | inactive
C=CCn1cc(C(=O)NCCCOCC)c(=O)c2cc(S(=O)(=O)N(CC)CC)ccc21 | inactive
CCN(CC)CCCNc1oc(-c2cccc(Cl)c2)nc1C#N | inactive
O=C(/C=C/c1cccnc1)c1ccc(O)cc1 | inactive
CCOc1ccc2nc(N3CCCC(C(=O)NCCCN4C(C)CCCC4C)C3)sc2c1 (stereo not given) | inactive
Brc1ccc2c(c1)CN1CCCC1=N2 | inactive
COC(=O)c1c(NC(=O)CCS(=O)(=O)c2ccccc2)sc2c1CCN(C)C2 | inactive
CCOc1ccc(NC(=O)Cn2c(=O)n(CCCC(=O)NC3CCN(Cc4ccccc4)CC3)c(=O)c3ccccc32)cc1 | inactive
O=C(Oc1ccccc1)c1ccc(-n2cnnn2)cc1 | inactive
O=C(CSc1nc2ccccc2c(=O)n1-c1ccc(F)cc1)Nc1ccc2c(c1)CCC2 | inactive

SMILES | outcome
COc1ccc(-c2csc(N(CCCN(C)C)C(=O)c3ccccc3Cl)n2)cc1 | inactive
CN1CCCC(CC2Oc3ccccc3Sc3ccccc32)C1 (stereo not given) | inactive
COc1ccc(NC(=O)CSc2nc3c(sc4ccccc43)c(=O)n2CCCN2CCCC2)cc1 | inactive
CCCCCCOC(=O)C(C#N)c1nc2ccccc2nc1N1CCN(C)CC1 (stereo not given) | inactive
CCCN1CCN(CCCNC(=O)c2cc3c(s2)-c2ccccc2OC3)CC1 | inactive
O=C(NCCCn1ccnc1)c1cc2nc(-c3ccc(Br)cc3)cc(C(F)(F)F)n2n1 | inactive
CCN(CC)S(=O)(=O)c1ccc2c(c1)c(=O)c(C(=O)NCCc1ccc(OC)c(OC)c1)cn2C | inactive
COc1ccc(Cl)cc1NC(=O)c1nnn(CC(=O)Nc2cc(C)cc(C)c2)c1N | inactive
CN1CCN(C(=O)CCN2C(=O)/C(=C\c3ccc(Cl)cc3Cl)SC2=S)CC1 | inactive
CCn1nc(C)c(CN2CCc3c([nH]c4ccccc34)C2c2ccc(F)c(OC)c2)c1C (stereo not given) | inactive
Cn1c(=O)n(CCCOc2ccc(Br)cc2)c2ccccc21 | inactive
Cc1cc(C)c(NC(=O)Cn2nnc(C(=O)Nc3ccc(F)cc3F)c2N)c(C)c1 | inactive
CC1CN(C(=O)CCC(=O)NCCCN2CCC(Cc3ccccc3)CC2)c2cc(Cl)ccc2O1 (stereo not given) | inactive
Cc1ccc(NC(=S)N(CCCN2CCCC2)Cc2cccn2Cc2ccc(Cl)cc2)cc1C | inactive
Cc1nn(CC(=O)NCc2ccc(OC(C)C)cc2)c(=O)c2cc(-c3ccccc3)nn12 | inactive
Cc1ccc(-c2nc3ccccc3n3nnnc23)cc1 | inactive
Cc1ccc2nc(N(CCCN(C)C)C(=O)CCc3ccccc3)sc2c1 | inactive
Cc1ccc(-n2ncc(C(=O)Nc3ccc(Cl)cc3)c2C2CCNCC2)cc1C | inactive
Cc1cc(OCc2cc(C(=O)NCCN3CCCCC3CO)no2)cc(C)c1Cl (stereo not given) | inactive
COc1ccc(C2c3ccc4ccccc4c3Oc3ncn(CCO)c(=N)c32)cc1OC (stereo not given) | inactive

— PubChem BioAssay AID1650 (Southern Research Specialized Biocontainment Screening …, 2009)
